Results on 46 compounds are retold here after the supplement of paper PMC10670038.

Each structure is given as a SMILES string. Counter-ions that a name gives are not always drawn. ± gives the standard deviation of the averaged measurements. In all, about 2,000 compounds were measured (“relative cell viability vs DMSO, compound alone”: median about 1.1, lowest 2% from about 0.29 on). Only a selection was taken, and the lowest values are over-represented in it overall.

The assay has as its system TE10. Briefly: relative cell viability vs DMSO, compound alone (fraction); TE10 is an esophageal squamous carcinoma line; higher = less cytotoxic. Particulars: 2 µM; 48 h. As to the method:
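TE10 ESCC cells (1,000/well, 384-well plates) were treated with Selleck bioactive library compounds at 2 uM alone for 48 h. Viability was read by CellTiter-Glo and expressed relative to DMSO wells. Two technical replicates (A, B).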
As to `CC(C)(C)c1ccc(S(=O)(=O)/C=C/C#N)cc1`, the relative cell viability is 0.0635 ± 0.0029.

Compound `Cc1ccc(S(=O)(=O)C=CC#N)cc1` yielded a relative cell viability of 0.063 ± 0.0047.

As for `CNc1nc(-c2ccc3c(N)n[nH]c3c2)cc(N2C[C@@H](C(=O)NC3CCCCC3)CC[C@H]2C)n1`, the relative cell viability was 1.05 ± 0.037.

Consider `COc1c(N2C[C@@H]3CCCN[C@@H]3C2)c(F)cc2c(=O)c(C(=O)O)cn(C3CC3)c12` [Moxifloxacin HCl], for which the relative cell viability worked out at 1.18 ± 0.016.

Compound `C[C@]12CC[C@@H]3c4ccc(O)cc4CC[C@H]3[C@@H]1CC[C@@H]2OC(=O)CCC1CCCC1` [Estradiol Cypionate] showed a relative cell viability of 1.13 ± 0.085.

Compound `Cn1cc(-c2[nH]c3cc(NC(=O)[C@H](N)C4CCCCC4)cc4c3c2C=NNC4=O)cn1` displayed a relative cell viability of 1.05 ± 0.075.

With `CCOc1cc([C@@H](CS(C)(=O)=O)N2C(=O)c3cccc(NC(C)=O)c3C2=O)ccc1OC`, the relative cell viability amounted to 0.887 ± 0.18.

Consider `CC(C)c1nc(CN(C)C(=O)N[C@H](C(=O)N[C@@H](Cc2ccccc2)C[C@H](O)[C@H](Cc2ccccc2)NC(=O)OCc2cncs2)C(C)C)cs1` [Ritonavir], for which the relative cell viability was determined as 1.13 ± 0.062.

Compound `CC(C)C[C@@H](C=O)NC(=O)[C@H](CC(C)C)NC(=O)[C@H](CC(C)C)NC(=O)OCc1ccccc1` returned a relative cell viability of 0.0786 ± 0.0013.

`CC(NC(=O)C(Cc1ccccc1)NC(=O)OCc1ccccc1)C(=O)CF` (stereo unspecified): the relative cell viability was 1.14 ± 0.064.

In turn, `CCCC[C@@H](C=O)NC(=O)[C@H](CC(C)C)NC(=O)OCc1ccccc1` [Calpeptin] yielded a relative cell viability of 1 ± 0.021.

`CCCCC(=O)O[C@]1(C(=O)CO)[C@@H](C)C[C@H]2[C@@H]3CCC4=CC(=O)C=C[C@]4(C)[C@@]3(F)[C@@H](O)C[C@@]21C` [Betamethasone valerate (Betnovate)] gave a relative cell viability of 0.865 ± 0.078.

Regarding `COc1cc(Nc2nc3ccccc3nc2NS(=O)(=O)c2ccc(NC(=O)c3ccc(C)c(OC)c3)cc2)cc(OC)c1`, the relative cell viability was 1.15 ± 0.067.

For `O=C(c1cn(Cc2cncn2Cc2ccc(Br)cc2)cc1-c1cccc2ccccc12)N1CCOCC1`, the relative cell viability amounted to 0.958 ± 0.015.

In turn, `CCc1cc(/C(C)=N/OCc2ccc(C3CCCCC3)c(C(F)(F)F)c2)ccc1CN1CC(C(=O)O)C1` [BAF312 (Siponimod)] registered a relative cell viability of 1.1 ± 0.07.

The compound `O=C(O)c1cc(/N=N/c2ccc(O)c(C(=O)O)c2)ccc1O` [Olsalazine Sodium] returned a relative cell viability of 1.12 ± 0.12.

As to `CC(=O)N[C@@H](CC(C)C)C(=O)N[C@@H](CC(C)C)C(=O)N[C@H](C=O)CCCNC(=N)N` [Leupeptin Hemisulfate], the relative cell viability was determined as 1.09 ± 0.015.

`CCCCC(C=O)NC(=O)C(CC(C)C)NC(=O)C(CC(C)C)NC(C)=O` (stereo unspecified) yielded a relative cell viability of 0.266 ± 0.011.

In the case of `CC(C)CCNC(=O)[C@H](CC(C)C)NC(=O)[C@H]1O[C@@H]1C(=O)O` [Loxistatin Acid (E-64C)], the relative cell viability turned out to be 1.1 ± 0.019.

In turn, `Cc1ccc(C(=O)Nc2cccc(C(F)(F)F)c2)cc1Nc1nc(-c2cccnc2)nc2c1cnn2C` yielded a relative cell viability of 1.13 ± 0.043.

Consider `Cc1cnc(NC(=O)C2=C(O)c3ccccc3S(=O)(=O)N2C)s1` [Meloxicam], for which the relative cell viability came out at 1.11 ± 0.045.

For `CC(=O)O[C@]1(C(C)=O)CC[C@H]2[C@@H]3C[C@H](C)C4=CC(=O)C=C[C@]4(C)[C@@]3(F)[C@@H](O)C[C@@]21C` [Fluorometholone Acetate], the relative cell viability stood at 0.914 ± 0.099.

Compound `CCCCC(=O)O[C@H]1CC[C@H]2[C@@H]3CCc4cc(O)ccc4[C@H]3CC[C@]12C` [Estradiol valerate] yielded a relative cell viability of 1.07 ± 0.1.

In the case of `Cc1ccc(NC(=O)c2ccc(CN3CCN(C)CC3)cc2)cc1Nc1nc(-c2cccnc2)cs1` [Masitinib (AB1010)], the relative cell viability came out at 1.084 ± 0.0069.

With `CC(C)(C)c1cc(NC(=O)Nc2ccc(-c3cn4c(n3)sc3cc(OCCN5CCOCC5)ccc34)cc2)no1` [Quizartinib (AC220)], the relative cell viability stood at 0.594 ± 0.04.

The compound `CN(NC(=O)CC(=O)NN(C)C(=S)c1ccccc1)C(=S)c1ccccc1` [Elesclomol (STA-4783)] yielded a relative cell viability of 0.181 ± 0.013.

For the compound `O=C(O)c1ccccc1` [Benzoic Acid], the relative cell viability was 1.09 ± 0.0064.

For `O=C(O)CCNC(=O)c1ccccc1` [Betamipron], the relative cell viability turned out to be 1.08 ± 0.022.

`CC1(C)O[C@@H]2[C@@H](CO[C@@]3(COS(N)(=O)=O)OC(C)(C)O[C@@H]23)O1` [Topiramate] came in with a relative cell viability of 1.29 ± 0.052.

In turn, `C[C@@H]1CN(CC(=O)Nc2ccc3c(c2)Cc2cccc(-c4cc(=O)cc(N5CCOCC5)o4)c2S3)C[C@H](C)O1` returned a relative cell viability of 1.17 ± 0.021.

Consider `Cc1cc(C)cc(NC(=O)Cc2ccc(OC(C)(C)C(=O)O)cc2)c1` [Efaproxiral Sodium], for which the relative cell viability was 1.11 ± 0.012.

Take `O=C(Nc1cc(C(F)(F)F)cc(C(F)(F)F)c1)c1cc(Cl)ccc1O`: the relative cell viability worked out at 0.18 ± 0.0024.

The compound `CC(ONC(=O)c1cc(C(F)(F)F)cc(C(F)(F)F)c1)C(=O)Nc1ccc(Cl)cc1` (stereo unspecified) displayed a relative cell viability of 1.07 ± 0.024.

Consider `O=C(Nc1ccccc1)c1ccccc1O` [Salicylanilide], for which the relative cell viability was determined as 1.07 ± 0.059.

`C=CC(=O)Nc1cccc(Oc2nc(Nc3ccc(N4CCN(C)CC4)cc3)ncc2Cl)c1` showed a relative cell viability of 0.758 ± 0.011.

`C[C@H]1O[C@@H](O[C@H]2[C@@H](O)C[C@H](O[C@H]3[C@@H](O)C[C@H](O[C@H]4CC[C@@]5(C)[C@H](CC[C@@H]6[C@@H]5C[C@@H](O)[C@]5(C)[C@@H](C7=CC(=O)OC7)CC[C@]65O)C4)O[C@@H]3C)O[C@@H]2C)C[C@H](O)[C@@H]1O` [Digoxin] showed a relative cell viability of 0.603 ± 0.013.

As for `Nc1nc(=O)n([C@@H]2CS[C@H](CO)O2)cc1F` [Emtricitabine], the relative cell viability was 1.06 ± 0.076.

As for `CCn1c2ccccc2c2cc(Nc3ccnc(NCCCN4CCOCC4)n3)ccc21`, the relative cell viability was found to be 1.2 ± 0.076.

Compound `COc1ccc(-c2nc(N3CCOCC3)c3sc(CN(C)c4ncc(C(=O)NO)cn4)cc3n2)cn1` showed a relative cell viability of 0.0746 ± 0.0025.

`Cc1c(CN2CCN(C(=O)[C@H](C)O)CC2)sc2c(N3CCOCC3)nc(-c3cnc(N)nc3)nc12` yielded a relative cell viability of 0.317 ± 0.021.

Take `CS(=O)(=O)N1CCN(Cc2cc3nc(-c4cccc5[nH]ncc45)nc(N4CCOCC4)c3s2)CC1`: the relative cell viability was determined as 0.483 ± 0.0077.

`C[C@@H](Oc1ccc2[nH]nc(/C=C/c3cnn(CCO)c3)c2c1)c1c(Cl)cncc1Cl`: the relative cell viability was 0.712 ± 0.01.

`Cc1nc(Nc2n[nH]c3c2CN(C(=O)N[C@H](CN(C)C)c2ccccc2)C3(C)C)c2sccc2n1` gave a relative cell viability of 0.789 ± 0.037.

In turn, `COc1cccc2cc(-c3nc([C@H]4CC[C@H](C(=O)O)CC4)n4ncnc(N)c34)[nH]c12` showed a relative cell viability of 0.667 ± 0.0089.

As to `Cc1cc(N2CCOCC2)ccc1Nc1nc(NC2CCCCC2)c2[nH]cnc2n1`, the relative cell viability was determined as 1.098 ± 0.0034.

Regarding `Cc1cccc(CC(=O)N2CCc3c2ccc(-c2cn(C)c4ncnc(N)c24)c3F)n1`, the relative cell viability was determined as 1.01 ± 0.047.
